Experimental data as given in PubChem BioAssay (Tox21).
Results filed as inconclusive are left out. A number with no mark means an inactive call. Unless noted, the call rests on the fitted dose curve; in most records, active means well fitted cell-killing curve with a large enough effect in the repeat runs (not every such curve was filed as active); inconclusive means weak or mixed curves, or effect the other way; inactive means no such curve, though single readings can be large or run the other way.

Test system: not listed separately
Assay: qHTS assay to identify small molecule antagonists of the farnesoid-X-receptor (FXR) signaling pathway - cell viability counter screen (AID 743221); further: nearly all actives have a fitted effect of over 50% in size
Conditions: FXR-bla HEK293T viability, CellTiter-Glo luminescence, 16 h; series mostly up to 62.6 µM; activity change, negative = cytotoxicity: at the top concentration
Summary of the method: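 In GeneBLAzer FXR-UAS-bla HEK 293T cells stimulated with 50 uM chenodeoxycholic acid (final), compounds acted for 16 h at 37 C. Viability was assessed afterwards by CellTiter-Glo luminescence.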
On the % scale 0 is the no-effect control and ±100 the full control effect.

First: CCC(C)n1c(=O)[nH]c(C)c(Br)c1=O (stereo unspecified)
Second: CCNc1nc(NC(C)C)nc(OC)n1
The “activity change, negative = cytotoxicity” value of the first is higher: 8.54% for the first, -5.52% for the second.

First: C[N+](C)=CCl
Second: CC(Cl)(Cl)[N+](=O)[O-]
The “activity change, negative = cytotoxicity” value of the first is lower: 4.58% for the first, 11.5% for the second.

First: CCOP(=S)(OCC)Oc1cc(-c2ccccc2)on1
Second: CCN(CC)c1nc(C)cc(OP(=S)(OC)OC)n1
The “activity change, negative = cytotoxicity” value of the first is lower: -19.1% for the first, 4.33% for the second.

Compared with CC(C)(C)OC(=O)c1ncn2c1[C@@H]1CCCN1C(=O)c1c(Br)cccc1-2, COc1cc(OC)nc(Sc2cccc(Cl)c2C(=O)O)n1 is higher in “activity change, negative = cytotoxicity” value: 6.13% for the first, 11% for the second.

Compared with CCOC(=O)NC(=S)Nc1ccccc1NC(=S)NC(=O)OCC, COP(N)(=S)Oc1ccccc1C(=O)OC(C)C (stereo unspecified) is higher in “activity change, negative = cytotoxicity” value: -6.5% for the first, -0.306% for the second.

First: O=NN1CCN(N=O)CC1
Second: CC1=NNC(=O)N(/N=C/c2cccnc2)C1
The “activity change, negative = cytotoxicity” value of the first is lower: 1.3% for the first, 14.5% for the second.

First: CN1CCC(O)(c2ccc(F)cc2)C(C(=O)c2ccc(F)cc2)C1 (stereo unspecified)
Second: O=C(Nc1ccccc1)N(Cc1ccc(Cl)cc1)C1CCCC1
The “activity change, negative = cytotoxicity” value of the first is higher: 5.61% for the first, -10.1% for the second.

Going from CCCCc1ccc(O)cc1 to N#CC(CCc1ccc(Cl)cc1)(Cn1cncn1)c1ccccc1 (stereo unspecified), the “activity change, negative = cytotoxicity” value falls from 9.38% to 4.76%.

Going from CN1C(=S)CN=C(c2ccccc2)c2cc(Cl)ccc21 to Nc1cnn(-c2ccccc2)c(=O)c1Cl, the “activity change, negative = cytotoxicity” value rises from 7.04% to 21.6%.

Going from C#C[C@]1(O)C=C[C@H]2[C@@H]3CCC4=CC(=O)CC[C@@H]4[C@H]3CC[C@@]21CC to CNC(=O)Oc1ccccc1C1OCCO1, the “activity change, negative = cytotoxicity” value rises from -0.673% to 1.05%.

Compared with Nc1cc(Cl)ccc1O, CCCSP(=O)(OCC)Oc1ccc(Br)cc1Cl (stereo unspecified) is higher in “activity change, negative = cytotoxicity” value: -2.33% for the first, 3.31% for the second.

Going from O=[N+]([O-])c1ccc2c3c(cccc13)CC2 to CC(COc1ccc(Oc2ccccc2)cc1)Oc1ccccn1 (stereo unspecified), the “activity change, negative = cytotoxicity” value rises from -22.2% to 9.97%.

Going from BrCCCCCCBr to CCCCOP(=O)(O)OCCCC, the “activity change, negative = cytotoxicity” value rises from -1.42% to 1.88%.

Going from CCOc1nc(C(Cl)(Cl)Cl)ns1 to CCOP(=S)(OCC)SCSP(=S)(OCC)OCC, the “activity change, negative = cytotoxicity” value rises from -1.84% to -1.73%.

With CNC(=O)Oc1ccc(N(C)C)c(C)c1 the “activity change, negative = cytotoxicity” value was 0.549%.

First: O=C(Cc1ccccc1)OCc1ccccc1
Second: CC(CC(C#N)(c1ccccc1)c1ccccc1)N(C)C (stereo unspecified)
The “activity change, negative = cytotoxicity” value of the first is higher: 0.272% [at 81.1 µM] for the first, -15% [at 81.1 µM] for the second.

First: CCCCCCBr
Second: Nc1c(Br)cc([N+](=O)[O-])cc1[N+](=O)[O-]
The “activity change, negative = cytotoxicity” value of the first is higher: -0.322% [at 81.1 µM] for the first, -5.74% [at 81.1 µM] for the second.

With C[C@H]1CCC[C@H](O)CCCCCc2cc(O)cc(O)c2C(=O)O1 the “activity change, negative = cytotoxicity” value was 5.86% [at 81.1 µM].

Biological target: Vitamin D3 receptor (Homo sapiens) (UniProt P11473)
Assay: qHTS assay to identify small molecule agonists of the vitamin D receptor (VDR) signaling pathway (AID 743222; calls by dose curve)
Conditions: HEK293T VDR-UAS-bla, beta-lactamase FRET ratio, 16 h; series mostly up to 63.5 µM; activation: at the top concentration
Summary of the method: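 Cells carrying a VDR-driven beta-lactamase reporter are seeded at 2,000 per well and rested 4 h. Compounds in DMSO are added for 16 h at 37C, and FRET substrate fluorescence is measured after 2 h at room temperature.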

Sequence of Vitamin D3 receptor (Homo sapiens) (P11473 whole entry, looked up): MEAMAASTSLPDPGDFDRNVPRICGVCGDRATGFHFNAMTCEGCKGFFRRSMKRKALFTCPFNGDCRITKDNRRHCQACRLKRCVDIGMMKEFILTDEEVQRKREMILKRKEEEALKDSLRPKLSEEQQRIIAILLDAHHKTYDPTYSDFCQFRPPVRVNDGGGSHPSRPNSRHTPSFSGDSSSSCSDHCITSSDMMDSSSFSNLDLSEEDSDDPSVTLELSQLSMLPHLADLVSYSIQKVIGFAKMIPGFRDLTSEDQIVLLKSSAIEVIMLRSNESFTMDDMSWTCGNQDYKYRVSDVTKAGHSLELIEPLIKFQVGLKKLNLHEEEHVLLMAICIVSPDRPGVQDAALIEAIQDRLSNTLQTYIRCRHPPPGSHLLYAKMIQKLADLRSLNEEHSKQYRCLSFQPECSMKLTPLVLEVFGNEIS

Compared with CCC(C)n1c(=O)[nH]c(C)c(Br)c1=O (stereo unspecified), CCNc1nc(NC(C)C)nc(OC)n1 is higher in “activation” value: -6.6% for the first, 7.33% for the second.

Going from C[N+](C)=CCl to COc1cc(OC)nc(Sc2cccc(Cl)c2C(=O)O)n1, the “activation” value rises from -1.13% to 0.671%.

Going from CCOP(=S)(OCC)Oc1cc(-c2ccccc2)on1 to CCN(CC)c1nc(C)cc(OP(=S)(OC)OC)n1, the “activation” value falls from -7.56% to -10.6%.

Compared with CCOC(=O)NC(=S)Nc1ccccc1NC(=S)NC(=O)OCC, COP(N)(=S)Oc1ccccc1C(=O)OC(C)C (stereo unspecified) is lower in “activation” value: 5.75% for the first, 1.47% for the second.

Going from O=NN1CCN(N=O)CC1 to CC1=NNC(=O)N(/N=C/c2cccnc2)C1, the “activation” value rises from -0.288% to 6.62%.

Going from CN1CCC(O)(c2ccc(F)cc2)C(C(=O)c2ccc(F)cc2)C1 (stereo unspecified) to CN1C(=S)CN=C(c2ccccc2)c2cc(Cl)ccc21, the “activation” value rises from -4.32% to 2.48%.

First: C1CCC(C2CCCCC2)CC1
Second: C#C[C@]1(O)C=C[C@H]2[C@@H]3CCC4=CC(=O)CC[C@@H]4[C@H]3CC[C@@]21CC
The “activation” value of the first is higher: -6.25% for the first, -8.35% for the second.

Compared with CNC(=O)Oc1ccccc1C1OCCO1, Nc1cnn(-c2ccccc2)c(=O)c1Cl is higher in “activation” value: -3.37% for the first, 0.273% for the second.

First: O=[N+]([O-])c1ccc2c3c(cccc13)CC2
Second: CC(COc1ccc(Oc2ccccc2)cc1)Oc1ccccn1 (stereo unspecified)
The “activation” value of the first is lower: 4.74% for the first, 5.09% for the second.

First: BrCCCCCCBr
Second: CCCSP(=O)(OCC)Oc1ccc(Br)cc1Cl (stereo unspecified)
The “activation” value of the first is higher: 0.524% for the first, -1.87% for the second.

Compared with CCOc1nc(C(Cl)(Cl)Cl)ns1, N#CC(CCc1ccc(Cl)cc1)(Cn1cncn1)c1ccccc1 (stereo unspecified) is lower in “activation” value: 0.499% for the first, -11.4% for the second.

Compared with O=C(Cc1ccccc1)OCc1ccccc1, CC(CC(C#N)(c1ccccc1)c1ccccc1)N(C)C (stereo unspecified) is lower in “activation” value: -2.71% [at 81.1 µM] for the first, -3.75% [at 81.1 µM] for the second.

First: CCCCCCBr
Second: Nc1c(Br)cc([N+](=O)[O-])cc1[N+](=O)[O-]
The “activation” value of the first is lower: -0.859% [at 81.1 µM] for the first, 0.23% [at 81.1 µM] for the second.

Biological target: Vitamin D3 receptor (Homo sapiens) (UniProt P11473)
Assay: qHTS assay to identify small molecule antagonists of the vitamin D receptor (VDR) signaling pathway (AID 743223; active means well fitted inhibition curve with a large enough effect in the signal ratio in the repeat runs, not every such curve was filed as active; the % refers to the signal ratio)
Conditions: VDR-UAS-bla HEK293T, beta-lactamase FRET ratio, 16 h; series mostly up to 61 µM; activity change, negative = inhibition: at the top concentration
Summary of the method: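 Agonist 1alpha,25-dihydroxyvitamin D3 (3 nM in well) was added with each compound to VDR-bla cells preincubated 4 h. Cells stood 16 h at 37C, then FRET substrate 2 h at room temperature; fluorescence intensity recorded.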

Going from CCC(C)n1c(=O)[nH]c(C)c(Br)c1=O (stereo unspecified) to CCNc1nc(NC(C)C)nc(OC)n1, the “activity change, negative = inhibition” value falls from 2.88% to -8.22%.

Compared with C[N+](C)=CCl, CC(Cl)(Cl)[N+](=O)[O-] is higher in “activity change, negative = inhibition” value: 5.72% for the first, 17.5% for the second.

First: CC(C)(C)OC(=O)c1ncn2c1[C@@H]1CCCN1C(=O)c1c(Br)cccc1-2
Second: COc1cc(OC)nc(Sc2cccc(Cl)c2C(=O)O)n1
The “activity change, negative = inhibition” value of the first is higher: 10.3% for the first, 3.85% for the second.

First: O=NN1CCN(N=O)CC1
Second: CC1=NNC(=O)N(/N=C/c2cccnc2)C1
The “activity change, negative = inhibition” value of the first is lower: -7.71% for the first, 23.8% for the second.

First: CN1C(=S)CN=C(c2ccccc2)c2cc(Cl)ccc21
Second: N#CC(CCc1ccc(Cl)cc1)(Cn1cncn1)c1ccccc1 (stereo unspecified)
The “activity change, negative = inhibition” value of the first is higher: -0.43% for the first, -16.6% for the second.

Compared with C1CCC(C2CCCCC2)CC1, O=[N+]([O-])c1ccc2c3c(cccc13)CC2 is lower in “activity change, negative = inhibition” value: 3.44% for the first, 0.59% for the second.

Going from CC(CC(C#N)(c1ccccc1)c1ccccc1)N(C)C (stereo unspecified) to CC(COc1ccc(Oc2ccccc2)cc1)Oc1ccccn1 (stereo unspecified), the “activity change, negative = inhibition” value falls from -7.66% to -14.6%.

Compared with CNC(=O)Oc1ccccc1C1OCCO1, CCCSP(=O)(OCC)Oc1ccc(Br)cc1Cl (stereo unspecified) is lower in “activity change, negative = inhibition” value: -8.97% for the first, -20.1% for the second.

Going from Nc1cc(Cl)ccc1O to CCOc1nc(C(Cl)(Cl)Cl)ns1, the “activity change, negative = inhibition” value falls from -3.44% to -24.1%.

Going from O=C(Cc1ccccc1)OCc1ccccc1 to Nc1c(Br)cc([N+](=O)[O-])cc1[N+](=O)[O-], the “activity change, negative = inhibition” value falls from 2.4% [at 78.8 µM] to -5.4% [at 78.8 µM].

With CCCCCCBr the “activity change, negative = inhibition” value was 1.14% [at 78.8 µM].
